Assay results: the supplement of paper PMC9262897, “Low-cost anti-mycobacterial drug discovery using engineered E. coli” (Nature Communications, 2022)
Counter-ions that a name gives are not always drawn. ± gives the standard deviation of the averaged measurements.

Tests used:
Experiment in all cases: growth (OD600 after 10 h); higher = more growth (less inhibition)
[1] = test system: E. coli TESEC Alr+ wild-type control; conditions: compound 0.1 mM; raw OD600 reference: median of DMSO wells 0.241, cell-free background 0.041
Method: (§1)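 TESEC Mtb Alr E. coli, or the Alr+ wild-type control, in 384-well plates with Prestwick library compounds at 0.1 mM and 1% DMSO, across arabinose induction levels of 1E3 to 1E7 nM. Growth is read as OD600 after 10 h at 37 °C in triplicate biological replicates.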

E. coli TESEC Mtb Alr [2] = conditions: compound 0.1 mM
Method: as §1

E. coli TESEC Mtb Asd = conditions: compound 0.1 mM
Method: (§2)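 TESEC E. coli strains in which the native enzyme is deleted and replaced by arabinose-inducible Mtb Asd, DapB, CysH or TrpD, each grown in its selective medium. Strains were screened against the Prestwick library at 0.1 mM and 1% DMSO in 384-well format at low and high arabinose induction. Growth is read as OD600 after 10 h in triplicate.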

E. coli TESEC Mtb DapB = conditions: compound 0.1 mM
Method: as §2

E. coli TESEC Mtb Alr [3] = conditions: compound 0.1 mM; remark: listed apart in the source
Method: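 TESEC Mtb Alr E. coli (ΔaraC ΔtolC ΔentC Δalr ΔdadX, arabinose-inducible Mtb Alr) or the Alr+ wild-type control strain, grown in defined M9-fructose medium without D-alanine in 96-well plates with Prestwick library compounds at 0.1 mM and 1% DMSO. Low Alr induction is 0.1 µM arabinose and high induction is 10 mM arabinose.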

[4] = arabinose 1000 nM, raw OD600 reference: median of DMSO wells 0.294, cell-free background 0.041
[5] = arabinose 10000 nM, raw OD600 reference: median of DMSO wells 0.264, cell-free background 0.041
[6] = arabinose 100000 nM, raw OD600 reference: median of DMSO wells 0.201, cell-free background 0.041
[7] = arabinose 1000000 nM, raw OD600 reference: median of DMSO wells 0.193, cell-free background 0.041
[8] = arabinose 10000000 nM, raw OD600 reference: median of DMSO wells 0.146, cell-free background 0.041
[9] = arabinose induction (level): High, raw OD600 reference: median of DMSO wells 0.331, cell-free background 0.041
[10] = arabinose induction (level): Low, raw OD600 reference: median of DMSO wells 0.417, cell-free background 0.041
[11] = arabinose induction (level): High, raw OD600 reference: median of DMSO wells […], cell-free background 0.041
[12] = arabinose induction (level): Low, raw OD600 reference: median of DMSO wells 0.227, cell-free background 0.041
[13] = arabinose 100 nM, raw OD600 reference: median of DMSO wells 0.413, cell-free background 0.052
[14] = arabinose 10000000 nM, raw OD600 reference: median of DMSO wells […], cell-free background 0.052

Row | SMILES | growth [1] | growth (E. coli TESEC Mtb Alr [2]; [4]) | growth (E. coli TESEC Mtb Alr [2]; [5]) | growth (E. coli TESEC Mtb Alr [2]; [6]) | growth (E. coli TESEC Mtb Alr [2]; [7]) | growth (E. coli TESEC Mtb Alr [2]; [8]) | growth (E. coli TESEC Mtb Asd; [9]) | growth (E. coli TESEC Mtb Asd; [10]) | growth (E. coli TESEC Mtb DapB; [11]) | growth (E. coli TESEC Mtb DapB; [12]) | growth (E. coli TESEC Mtb Alr [3]; [13]) | growth (E. coli TESEC Mtb Alr [3]; [14])
1 | CCCCc1ccc2[nH]c(NC(=O)OC)nc2c1 [Parbendazole] | 0.244 ± 0.01 | 0.307 ± 0.0063 | 0.277 ± 0.0036 | 0.213 ± 0.034 | 0.206 ± 0.0056 | 0.156 ± 0.0051 | 0.279 ± 0.015 | 0.435 ± 0.0069 | 0.208 ± 0.0058 | 0.279 ± 0.031 | 0.4255 ± 0.003 | 0.374 ± 0.045
2 | Cc1cc(-n2c(=O)[nH]c(=O)n(C)c2=O)ccc1Oc1ccc(SC(F)(F)F)cc1 [Toltrazuril] | 0.0494 ± 0.013 | 0.0602 ± 0.032 | 0.0431 ± 0.006 | 0.0449 ± 0.0059 | 0.0576 ± 0.031 | 0.0455 ± 0.0035 | 0.0752 ± 0.012 | 0.203 ± 0.057 | 0.227 ± 0.017 | 0.254 ± 0.016 | 0.0828 ± 0.028 | 0.0543 ± 0.0016
3 | C=CCOC(Cn1ccnc1)c1ccc(Cl)cc1Cl (stereo unspecified) [Enilconazole] | 0.0491 ± 0.0028 | 0.0495 ± 0.0068 | 0.0424 ± 0.00087 | 0.0459 ± 0.0018 | 0.043 ± 0.0011 | 0.0488 ± 0.0025 | 0.0691 ± 0.01 | 0.0619 ± 0.0052 | 0.0767 ± 0.0029 | 0.0764 ± 0.0069 | 0.193 ± 0.0082 | 0.0627 ± 0.0022
4 | C[C@H](CCC(=O)O)[C@H]1CC[C@H]2[C@@H]3CC[C@@H]4C[C@H](O)CC[C@]4(C)[C@H]3CC[C@]12C [Lithocholic acid] | 0.255 ± 0.011 | 0.312 ± 0.011 | 0.266 ± 0.0075 | 0.207 ± 0.012 | 0.169 ± 0.0078 | 0.173 ± 0.0071 | 0.462 ± 0.008 | 0.404 ± 0.022 | 0.214 ± 0.011 | 0.229 ± 0.021 | 0.325 ± 0.037 | 0.3 ± 0.017
5 | Fc1ccc(C(c2ccc(F)cc2)N2CCN(C/C=C/c3ccccc3)CC2)cc1 [Flunarizine dihydrochloride] | 0.0778 ± 0.012 | 0.11 ± 0.019 | 0.0787 ± 0.0024 | 0.116 ± 0.012 | 0.0591 ± 0.0018 | 0.0509 ± 0.0027 | 0.0843 ± 0.013 | 0.056 ± 0.0016 | 0.0896 ± 0.0018 | 0.163 ± 0.065 | 0.318 ± 0.037 | 0.128 ± 0.014
6 | CC(C)NCC(O)COc1cccc2[nH]ccc12 (stereo unspecified) [Pindolol] | 0.233 ± 0.0063 | 0.286 ± 0.024 | 0.271 ± 0.014 | 0.203 ± 0.0064 | 0.179 ± 0.0088 | 0.142 ± 0.00072 | 0.393 ± 0.0086 | 0.403 ± 0.021 | 0.201 ± 0.011 | 0.231 ± 0.048 | 0.413 ± 0.0051 | 0.376 ± 0.013
7 | CC(C)C(=O)Nc1ccc([N+](=O)[O-])c(C(F)(F)F)c1 [Flutamide] | 0.191 ± 0.0072 | 0.189 ± 0.0088 | 0.161 ± 0.0036 | 0.203 ± 0.0051 | 0.0619 ± 0.00076 | 0.0856 ± 0.0029 | 0.156 ± 0.024 | 0.165 ± 0.01 | 0.177 ± 0.013 | 0.218 ± 0.039 | 0.383 ± 0.036 | 0.16 ± 0.036
8 | CN(CCOc1ccc(NS(C)(=O)=O)cc1)CCc1ccc(NS(C)(=O)=O)cc1 [Dofetilide] | 0.209 ± 0.0043 | 0.28 ± 0.0052 | 0.253 ± 0.008 | 0.171 ± 0.016 | 0.173 ± 0.0041 | 0.133 ± 0.0023 | 0.213 ± 0.019 | 0.336 ± 0.076 | 0.229 ± 0.041 | 0.241 ± 0.032 | 0.427 ± 0.0089 | 0.318 ± 0.0084
9 | CCC(Cc1c(I)cc(I)c(N)c1I)C(=O)O (stereo unspecified) [Iopanoic acid] | 0.0835 ± 0.0044 | 0.0987 ± 0.0055 | 0.0635 ± 0.0046 | 0.097 ± 0.003 | 0.0566 ± 0.001 | 0.0777 ± 0.0027 | 0.114 ± 0.0023 | 0.0943 ± 0.0055 | 0.148 ± 0.005 | 0.177 ± 0.005 | 0.339 ± 0.018 | 0.0809 ± 0.0061
10 | Cc1cc(N)c2ccccc2[n+]1CCCCCCCCCC[n+]1c(C)cc(N)c2ccccc21 [Dequalinium dichloride] | 0.048 ± 0.0004 | 0.04803 ± 0.00032 | 0.0469 ± 0.00052 | 0.04963 ± 0.00015 | 0.0458 ± 0.00071 | 0.049 ± 0.0001 | 0.0691 ± 0.0051 | 0.0634 ± 0.006 | 0.0601 ± 0.004 | 0.0586 ± 0.0011 | 0.0979 ± 0.005 | 0.0648 ± 0.0024
11 | CC(C)(Oc1ccc(CCNC(=O)c2ccc(Cl)cc2)cc1)C(=O)O [Bezafibrate] | 0.249 ± 0.0031 | 0.296 ± 0.0036 | 0.237 ± 0.0024 | 0.208 ± 0.028 | 0.163 ± 0.0041 | 0.138 ± 0.0072 | 0.237 ± 0.074 | 0.298 ± 0.021 | 0.184 ± 0.012 | 0.216 ± 0.013 | 0.43 ± 0.0059 | 0.322 ± 0.019
12 | C[C@]12C[C@H](O)[C@H]3[C@@H](CCC4=CC(=O)CC[C@@]43C)[C@@H]1CC[C@@H]2C(=O)CO [Corticosterone] | 0.143 ± 0.0016 | 0.195 ± 0.006 | 0.252 ± 0.011 | 0.143 ± 0.015 | 0.16 ± 0.0065 | 0.134 ± 0.0044 | 0.235 ± 0.059 | 0.268 ± 0.055 | 0.179 ± 0.017 | 0.206 ± 0.032 | 0.402 ± 0.017 | 0.246 ± 0.0064
13 | CC(=O)Nc1ccc(CC(=O)O)cc1 [Actarit] | 0.2349 ± 0.00093 | 0.291 ± 0.024 | 0.259 ± 0.0053 | 0.198 ± 0.015 | 0.217 ± 0.0053 | 0.136 ± 0.0042 | 0.291 ± 0.009 | 0.311 ± 0.097 | 0.183 ± 0.017 | 0.203 ± 0.025 | 0.412 ± 0.011 | 0.342 ± 0.015
